Results reported in ChEMBL document CHEMBL3988442, “University of Dundee, Small-Polar-MMV Screening Library” (2021).

target: AMP-activated protein kinase, AMPK (Homo sapiens) (UniProt P54646+O43741+P54619+Q9UGJ0+Q9Y478+Q13131+Q9UGI9); assay: AMP-dependent Kinase enzyme assay. An in vitro enzyme assay that detects ADP turnover that is directly proportional to AMPK activity. This uses naive AMPK that is activated during the assay with MK-8722; assay type: functional; parameters: scale not given: direction of the effect not stated beside the values; details: 30 µM

SMILES	Percent Effect [%]
COc1c(C)cnc(CN2CCCC2c2noc(C3CC3)n2)c1C (stereo not given)	-14.3
Cc1cc(C(=O)N2CC[C@](C)(O)[C@H](C)C2)c(C)n1C	-6.41
Cc1cc(C(=O)N2C[C@@H](CN(C)CCN(C)C)[C@@H](CO)C2)nc(C)n1	-14.8
CC(C)CC(=O)N1Cc2ccccc2CC1C(=O)Nc1nncs1 (stereo not given)	-25.1
CCN(Cc1nccn1C)C1CCN(c2ccccc2)C1=O (stereo not given)	-7.13
CNC(=O)c1ccnc(CC2COc3c(cccc3OC)C2)c1 (stereo not given)	7.88
CC(C)(C)NC(=O)CNc1ccc(Br)cn1	7.07
CN1CCN(CCNC(=O)c2sccc2C2CC2)CC1	3.89
Cc1onc(-c2ccncc2)c1C(=O)NC1CCCOC1 (stereo not given)	-0.537
Cc1ccc(C(NC(=O)CCCN2CCCCC2)C(=O)O)cc1 (stereo not given)	11.8
Cc1cc(C)c(C(=O)N(C)CCN(C)C(=O)OC(C)(C)C)[nH]1	-0.277
COC(=O)N1CCCCC1C(=O)N1CCN(c2ncccc2C)CC1 (stereo not given)	-4.85
CCC(C)NC(=O)c1sccc1-n1cnnn1 (stereo not given)	9.35
O=C(NCC1CCS(=O)(=O)C1)N(Cc1ccco1)C1CC1 (stereo not given)	-4.86
COC(=O)CSCc1noc(-c2ccc(Cl)cc2)n1	-9.28
O=C1CN(Cc2cn(CC3CCCN(C4CCSCC4)C3)nn2)CCN1 (stereo not given)	-8.48
O=C(COc1cccnc1)NCc1nncn1C1CCCCC1	-3.67
CCCc1ccc(CN2CCC3(CCC(=O)N(CCCOC)C3)CC2)o1	4.14
COc1ccc(CN(C)Cc2c(C)noc2C)c(Br)c1OC	2.55
CC(Oc1cccc(Cl)c1)C(=O)Nc1cnn(CC(=O)NC2CC2)c1 (stereo not given)	1.4

SMILES	Percent Effect [%]
CN(Cc1ccncc1)Cc1cnn(-c2ccc(F)cc2)c1	11.6
Cc1ccc(-c2ccccc2CC2(C(=O)NC(C)C)CCCNC2)cc1 (stereo not given)	6.43
O=C(c1nnn(-c2ccccc2)n1)N(CCO)CCO	0.534
Cc1cncc(C2CCN(Cc3cnc(C)nc3)CC2)n1	9.99
CN(C)c1cccc(C(=O)Nc2cnn(Cc3ccncc3)c2)c1	-4.34
CC(=O)N[C@H]1CCN(C(=O)c2cc(Cn3cnc4ccccc43)[nH]n2)C1	-3.06
NC(=O)CC1CCCN(c2cncc(SCc3ccccc3)n2)C1 (stereo not given)	25.3
CC(C)[C@]1(O)CN(C(=O)C2(Cn3cccn3)CC2)C[C@H]1C	-3.27
CNC(=O)c1cc(NC(=O)Nc2cnn(CC(C)C)c2)ccc1F	-5.42
Cc1cc(NC(=O)CN2CCN(C3CCCC3)C(=O)C2)nn1C	8.93
CC(C)c1cc(C2CCN(C(=O)Cn3cnc4ccccc43)CC2)[nH]n1	10.5
Cc1cc(Cl)c(C)c(S(=O)(=O)N2CCN(Cc3ccncc3)CC2)c1Cl	-2.88
FC(F)(F)c1cc(C2CCCN(Cc3cccnc3)C2)n[nH]1 (stereo not given)	5.52
Cc1ccsc1C(=O)NCc1ccnc(C2CCCOC2)n1 (stereo not given)	11.8
CCc1nc(NC(=O)Cc2csc(-c3nnc[nH]3)n2)sc1C	3.13
NC(=O)COc1ccc(CN2CCC(O)(CN3CCCCC3)C2)cc1Cl (stereo not given)	2.63
CCNC(=O)c1ccc(NC(=O)N(C)Cc2cc(C)on2)cc1	16.8
CC(C)c1nnc2n1CCN(Cc1ccc3c(c1)OCCO3)C2	3.43
C[C@@H]1CN(CC(=O)NCc2ccccn2)C[C@]1(C)O	8.43
Cc1cccn2cc(CNS(=O)(=O)N3CCOCC3)nc12	4.51
